We go through 106 molecules from PubChem BioAssay AID463165 (Johns Hopkins Ion Channel Center, 2010).

Among all 310,000 compounds or so, about 1,400 (0.45%) were called active. This is one part of a sample in which actives are shown more often than they occur.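 Rule for the calls: active = B-score, a plate-corrected calcium signal, over three deviations above library mean, with baseline fluorescence within five deviations of library mean; inactive = the rest.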

Regulator of G-protein signaling 4 (Homo sapiens), sequence (P49798 whole entry, looked up): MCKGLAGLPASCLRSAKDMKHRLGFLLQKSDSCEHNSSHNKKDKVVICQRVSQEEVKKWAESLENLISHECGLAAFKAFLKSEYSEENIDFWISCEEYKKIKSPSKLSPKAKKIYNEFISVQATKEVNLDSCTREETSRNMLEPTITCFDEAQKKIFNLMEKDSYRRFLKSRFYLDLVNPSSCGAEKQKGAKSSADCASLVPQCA

The experiment concerns the target Regulator of G-protein signaling 4 (Homo sapiens) (UniProt P49798). As to the kind of experiment: blockers of RGS4 function in M3R calcium signaling – cell-based, HEK293 M3R inducible RGS4, calcium flux, primary screen (AID 463165).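 For B-score: B-score is computed from the integrated fluorescence ratio over baseline after carbachol.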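 Note: RGS4 expression induced by doxycycline in cells with stable M3 receptor.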 Conditions: Fluo-4 calcium flux, at 10 µM, triggered by carbachol at its EC20; stronger effect = higher value.
Consider `CCc1nnc(NS(=O)(=O)c2ccc(N=Cc3c(C)[nH]n(-c4ccc(C)cc4)c3=O)cc2)s1`, for which the B-score is 5.86 (active).
As for `C[C@H](NC(=O)c1nc[nH]c1C(=O)NCC(=O)OC(C)(C)C)c1ccccc1`, the B-score is 5.48 (active).
With `COc1ccc(CNS(=O)(=O)c2ccc(-c3cnc(C4CC4)o3)cc2)cc1`, the B-score entry was “inactive”.
The value for `O=C(NCc1ccc(F)cc1)C1CCC(CNc2c(N3CCOCC3)c(=O)c2=O)CC1` (stereo unspecified) was “inactive”; that for `CCOC(=O)C1CCN(C(c2cc3cc(C)cc(C)c3[nH]c2=O)c2nnnn2C2CCCCC2)CC1` (stereo unspecified) was 6.12 (active); that for `CC(=O)c1cccc(NC(=O)C2CCCN2S(=O)(=O)c2cccc3nsnc23)c1` (stereo unspecified) was “inactive”.
With `O=c1c2cc([N+](=O)[O-])ccc2nc2n1CCC2`, the B-score entry is “inactive”.
The value for `O=C(Nc1ccccc1)C1CCN(C(=O)c2ccc(Br)cc2)CC1` was “inactive”.
The result for `CC1=NOC(=O)/C1=C\c1ccccc1` reads “inactive”; that for `COc1ccc(-c2csc(NC(=O)COC(=O)c3ccc(Br)o3)n2)cc1`, “inactive”.
The value for `O=C(/C=C/c1ccc(Cl)cc1Cl)c1cccnc1` was “inactive”; that for `O=C(NCc1cccs1)c1ccc(CS(=O)Cc2ccccc2Cl)o1` (stereo unspecified) was “inactive”; that for `Cc1ccc(NC(=O)OCc2cncs2)cc1` was “inactive”.
For the molecule `CCc1nnc(NS(=O)(=O)c2ccc(NS(=O)(=O)c3ccccc3)cc2)s1`, the B-score result is “inactive”.
The result for `N#Cc1ccc(/C=C2\CCn3c2nc2cc(C(=O)O)ccc2c3=O)cc1` reads “inactive”; that for `CN(C)c1ccc(CNC2C3CC4CC(C3)CC2C4)cc1` (stereo unspecified), “inactive”; that for `COc1cc(/C=N/O)cc(Br)c1OCc1cccc(Cl)c1`, “inactive”.
The result for `Brc1ccc(-c2csc(N/N=C/c3cccnc3)n2)cc1` reads 7.99 (active).
The result for `CN=C(NC#N)NCCSCc1nc[nH]c1C` reads “inactive”; that for `COc1ccccc1CN(C)C(=O)C1(c2ccc(Cl)cc2)CC1`, “inactive”; that for `COc1ccc2oc(C(=O)OCC(=O)N(CC(C)C)c3c(N)n(Cc4ccccc4)c(=O)[nH]c3=O)c(C)c2c1`, “inactive”.
Take `CC(=O)C1C(c2cccc(Oc3ccccc3)c2)NC(=O)NC1(O)C(F)(F)F` (stereo unspecified): the B-score result is “inactive”.
For `CC(C)c1ccc(/C=C2\NC(=O)NC2=O)cc1`, the B-score entry was “inactive”.
Consider `Cc1ccc2nc(-c3ccc(NC(=O)CN(C)S(=O)(=O)c4ccccc4)cc3)sc2c1`, for which the B-score result was “inactive”.
The result for `CN(C(=O)c1cccc([N+](=O)[O-])c1)c1ccccc1C(=O)NCc1ccccc1` reads “inactive”; that for `CCOc1ccc(CNC(=O)CCC(=O)N2CCSc3ccccc32)cc1`, “inactive”.
The result for `COC(=O)c1sccc1NN1C(=O)c2ccccc2C1=O` reads “inactive”; that for `Cc1ccc(-c2csc(NC(=O)C3=COCCO3)n2)cc1C`, 9.56 (active); that for `O=C(CSCc1ccccc1)Nc1ccccc1`, “inactive”.
For `CCCCCN(C(=O)CCC(=O)OCC(=O)NC1CCC(C)CC1)c1c(N)n(CCCC)c(=O)[nH]c1=O` (stereo unspecified), the B-score result was “inactive”.
For `COc1ccc(CN(C(=O)CSc2nnc(-c3ccc(OC)c(OC)c3)o2)c2ccc(F)cc2)cc1`, the B-score result was “inactive”.
Consider `COc1ccc(C(=O)/C=C/c2cccnc2)c(OC)c1`, for which the B-score result was “inactive”.
Turning to `COc1cc(/C=C2/C(=O)ON=C2C)ccc1OCc1cccc(F)c1`, the B-score result was “inactive”.
On to `Cc1ccc2c(c1)N(CC(=O)NCCc1ccc(Cl)cc1)C(=O)c1cccnc1O2`, for which the B-score entry is “inactive”.
In the case of `O=S(=O)(Nc1ccc2[nH]ncc2c1)c1ccccc1Cl`, the B-score result is “inactive”.
The result for `C=CCNc1nc(N)c([N+](=O)[O-])c(NC2CCCCC2)n1` reads 7.68 (active); that for `COc1ccc(-c2cc(C(=O)N/N=C/c3cccnc3)c3ccccc3n2)c(OC)c1`, “inactive”.
For the molecule `COC(=O)NNC(=O)C1CCC(C)CC1` (stereo unspecified), the B-score result was “inactive”.
The result for `Cc1ccc(/C=C2\CCn3c2nc2cc(C(=O)O)ccc2c3=O)c(C)c1` reads 6.23 (active); that for `Cc1ccc(/C=N/NC(=O)CSc2ccccn2)o1`, “inactive”; that for `O=C(c1n[nH]c2c1CCC2)N1CCCC(Nc2cccc(F)c2)C1` (stereo unspecified), “inactive”.
Turning to `Cc1nn(-c2ccccc2)c2c1C(c1ccc(F)cc1)C(C#N)=C(N)O2` (stereo unspecified), the B-score entry was “inactive”.
Regarding `O=C(CNC(=O)[C@@H]1Cc2ccccc2CN1)NC1CCCCC1`, the B-score result was “inactive”.
The result for `S=c1[nH]nc(-c2cccs2)n1/N=C/c1cccs1` reads “inactive”; that for `c1ccc(C[C@H]2CNCCN2CCC23CC4CC(CC(C4)C2)C3)cc1`, 6.17 (active).
With `Cc1ccccc1CN1CCC(C(=O)Nc2ccc(Oc3cccnc3)cc2)CC1`, the B-score entry was “inactive”.
`O=C(Nc1ccccc1Cl)c1ccccc1S(=O)(=O)c1ccccc1[N+](=O)[O-]`: the B-score result is “inactive”.
With `Cc1nc2ccccc2c(=O)n1-c1ccc(NS(=O)(=O)c2ccc(F)cc2F)cc1`, the B-score result was “inactive”.
The result for `O=C(C1CCC(=O)N(C2CC2)C1)N1CCN(c2ccc(Cl)cc2)CC1` (stereo unspecified) reads “inactive”.
Turning to `O=C(O)c1cccc(S(=O)(=O)Nc2ccc(O)cc2Sc2nc3ccccc3s2)c1`, the B-score result was “inactive”.
The value for `Cc1cc(N2CCOCC2)nc(-c2ccc(Br)cc2)n1` was “inactive”.
Take `O=C(/C=C/c1cccc([N+](=O)[O-])c1)N1CCN(Cc2ccccc2)CC1`: the B-score entry is “inactive”.
The value for `O=C1NCC(=O)N(Cc2ccccc2)/C1=C/c1ccccc1` was “inactive”; that for `Cc1cc(C)nc(S/C=C/C(=O)c2ccccc2)n1` was 10.7 (active).
The result for `CC(=O)Nc1ccc(Nc2c([N+](=O)[O-])cc(S(C)(=O)=O)cc2[N+](=O)[O-])cc1` reads “inactive”; that for `CCCCN1C(=O)C(C)=C(C)C1OCCc1ccc(OC)c(OC)c1` (stereo unspecified), “inactive”.
The value for `OCCCC1CCCCN1Cc1nc(Cc2ccccc2Cl)no1` (stereo unspecified) was “inactive”; that for `C=CCSc1nc2c(c(=O)[nH]1)C(C(C)C)C(C#N)=C(N)O2` (stereo unspecified) was 7.64 (active).
As to `Cc1c(NC(=O)c2cccnc2)c(=O)n(-c2ccccc2)n1C`, the B-score entry is “inactive”.
The result for `O=C(Nc1cccnc1)c1ccc(Cl)c([N+](=O)[O-])c1` reads “inactive”; that for `Cc1ccc(CN2CCN(Cc3cccc(C)n3)CC2CCO)cc1` (stereo unspecified), “inactive”; that for `CCS(=O)(=O)c1cc([N+](=O)[O-])c(Sc2ccccc2N)s1`, “inactive”.
For the molecule `C#CCOc1ccc(/C=C2/C(=O)NN(c3ccccc3)C2=O)cc1OC`, the B-score was 7.25 (active).
The value for `Oc1ccccc1/C=N/n1c(-c2cccs2)n[nH]c1=S` was “inactive”; that for `O=C(NC(=S)Nc1ccc(S(=O)(=O)N2CCOCC2)cc1)c1ccccc1[N+](=O)[O-]` was “inactive”; that for `Nc1nc(-c2ccccc2)cc(-c2ccccc2)n1` was “inactive”.
The result for `FC(F)(F)c1ccc(-n2cn[nH]c2=S)cc1` reads “inactive”; that for `C=CCNC(=O)CCCC(=O)NCC=C`, “inactive”.
The value for `Oc1ccc(-c2[nH]ncc2-c2nc3ccccc3s2)c(O)c1` was 5.08 (active); that for `NS(=O)(=O)c1ccc(CCNC(=O)c2ccc([N+](=O)[O-])cc2[N+](=O)[O-])cc1` was “inactive”; that for `CC(CC(=O)C1C(C)C=CCC1(C)C)NNC(N)=O` (stereo unspecified) was “inactive”.
On to `COc1ccc(-c2nc3c(s2)CCc2onc(-c4ccc(Br)cc4)c2-3)cc1`, for which the B-score result was “inactive”.
As for `COc1ccc(NC(=O)/C(Cl)=C(/Cl)S(=O)Cc2ccc(C)cc2)cn1` (stereo unspecified), the B-score is 5.83 (active).
Regarding `O=c1[nH]c(N2CCOCC2)nc2ccccc12`, the B-score result was “inactive”.
The result for `Cc1cc(NC(=O)CSc2nc(C(C)C)nc3sc4c(c23)CCC(C)C4)no1` (stereo unspecified) reads “inactive”; that for `COc1ccc(C)cc1NC(=O)CSc1nnc2ccc(-c3ccccn3)nn12`, “inactive”; that for `CNCC(O)c1ccc(O)c(O)c1` (stereo unspecified), 6 (active).
For `Cc1nc(-c2ccccc2)sc1C(=O)/C=C/c1ccccc1`, the B-score was 11.9 (active).
Regarding `COc1ccc(N2CCN(C(=O)COC(=O)c3cccc(S(=O)(=O)Nc4ccccc4OC)c3)CC2)cc1`, the B-score result was “inactive”.
The value for `COc1cc2c(cc1O)C(SC)=NC(C)(C)C2` was 15.1 (active).
The result for `COCCc1nn2c(=O)cc(COC(=O)c3cc(OC)c(OC)c(OC)c3)nc2s1` reads “inactive”; that for `Cc1ccc(Nc2nc(N3CCOCC3)nc(N3CCOCC3)n2)cc1Cl`, “inactive”; that for `CCOc1cc2[nH]c(=S)n(Cc3ccc(C(=O)N4CCN(C)CC4)cc3)c(=O)c2cc1OCC`, “inactive”.
As for `Oc1ccc(Br)cc1/C=N/Nc1ccccn1`, the B-score result is “inactive”.
The result for `Cc1ccc(N(C(=O)c2ccc(S(=O)(=O)N(C)C)cc2)C2C=CS(=O)(=O)C2)cc1` (stereo unspecified) reads “inactive”; that for `CC(=O)NCCC(=O)Nc1nc(-c2ccc3c(c2)OCCO3)cs1`, “inactive”.
For `CCOC(=O)CSc1nc(C)c(Oc2ccc(Cl)cc2Cl)c(=O)[nH]1`, the B-score result is “inactive”.
With `COc1ccc(S(=O)(=O)NCCc2cc3ccc(C)c(C)c3[nH]c2=O)cc1`, the B-score entry is “inactive”.
Regarding `O=C(OCc1cc(Cl)ccc1OC(F)F)c1cccnc1`, the B-score entry is “inactive”.
`CCCCN(C(=O)/C=C/c1ccco1)c1c(N)n(CC(C)C)c(=O)[nH]c1=O`: the B-score entry is “inactive”.
The value for `Cc1nccn1CC(=O)N/N=C/c1ccc(O)c(O)c1` was “inactive”; that for `COc1cc2c(cc1OC)C(Nc1ccc(S(N)(=O)=O)cc1)=NC(C)(C)C2` was “inactive”; that for `CC(C)Cc1nc(Nc2ccc(S(=O)(=O)N3CCCC3)cc2)c2nnn(Cc3ccccc3)c2n1` was 4.81 (active).
As to `CCC1(C(=O)c2ccccc2)C(c2cccc([N+](=O)[O-])c2)C1(C(=O)OC)C(=O)OC` (stereo unspecified), the B-score result was “inactive”.
For the molecule `Cc1nn2c(=O)cc(COC(=O)c3ccc(NC(=O)C(C)(C)C)cc3)nc2s1`, the B-score is 17.9 (active).
In the case of `O=C(Cn1ccc2cc(S(=O)(=O)N3CCCC3)ccc21)NCc1ccccc1`, the B-score entry is “inactive”.
The value for `CC(=O)Nc1ccc(-c2csc(NC=C3C(=O)OC(C)(C)OC3=O)n2)cc1` was “inactive”; that for `CC(CO)NCC12CC3CC(CC(C3)C1)C2` (stereo unspecified) was “inactive”.
For `CCc1ccc(C2C(C#N)=C(N)N(N3CCOCC3)C3=C2C(=O)CC(C)(C)C3)s1` (stereo unspecified), the B-score is 4.85 (active).
Turning to `Cc1cccc(C)c1-n1c(C)cc(/C=C2\C(=O)NN(c3ccccc3)C2=O)c1C`, the B-score entry was “inactive”.
As to `CN(C)c1ccc(/C=C/C(=O)c2ccc(C(C)(C)C)cc2)cc1[N+](=O)[O-]`, the B-score result is “inactive”.
The value for `C#CCOc1ccc(/C=C2/C(=O)ON=C2C)cc1OCC` was 6.2 (active).
On to `CCC1(c2ccccc2)NC(=O)N(CC(=O)c2ccc3c(c2)OCO3)C1=O` (stereo unspecified), for which the B-score entry is “inactive”.
The result for `CCc1ccc2oc(-c3ccc(N)cc3)nc2c1` reads 10.6 (active); that for `Cc1ccc(C(=O)/C=C/c2c(C)nn(-c3ccccc3)c2Cl)cc1`, “inactive”.
The result for `COc1ccc(OCc2cn3c(C)cc(C)nc3n2)cc1` reads “inactive”.
